Records with an inconclusive call do not appear. Where a call stands in place of a potency, no number is given. Active and inactive are the calls of the source. Unless noted, calls come from the whole dose curve; as a rule, active = well fitted curve in the direction sought with a large enough effect; inconclusive = small, poorly fitted or top-dose-only effect, or another doubt; inactive = no such curve, though single readings can be large; an effect the other way counts as inactive or inconclusive.

One assay can be described thus: qHTS of Nrf2 Activators: LOPAC Validation (AID 624149). Particulars: Nrf2/ARE reporter cell assay; series mostly up to 46.1 µM. Summed up: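 AREc32 cells carrying an ARE-driven firefly luciferase were grown overnight in OPTI-MEM with 5% FBS, then exposed to compounds for 24 hr at 37 deg C. Luciferase signal was read after 30 min with Steady-Glo at RT.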
As for `NC1CCc2cc(O)c(O)cc2C1` (configuration not stated), the call was inactive.

`C[C@]12N[C@H](Cc3ccccc31)c1ccccc12`: the compound was classed as inactive.

For the compound `CNCCc1c[nH]c2ccc(O)cc12`, the call was inactive.

For `Oc1ccc2c3c1O[C@H]1c4[nH]c5c(c4C[C@@]4(O)[C@@H](C2)N(CC2CC2)CC[C@]314)C[C@@]1(O)[C@H]2Cc3ccc(O)c4c3[C@@]1(CCN2CC1CC1)[C@H]5O4`, the outcome was inactive.

Turning to `O=C(O)CC[N+](=O)[O-]`, the compound was called inactive.

Regarding `CC(=O)NCCc1c[nH]c2ccccc12`, the compound was classed as inactive.

As to `O=C(N[C@H]1CN2CCC1CC2)c1ccc(Cl)cc1`, the compound was called inactive.

As to `O=C1CCCN1CC#CCN1CCCC1`, the outcome was inactive.

With `CN[C@@H]1C[C@@H](c2ccc(Cl)c(Cl)c2)c2ccccc21`, the compound was classed as inactive.

Another assay in a line: HTS Assay for Allosteric Antagonists of the Human D2 Dopamine Receptor: Hit Validation in HTRF (AID 624455). Note: potency is the fitted concentration of half-maximal effect.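 Note: stable D1 dopamine receptor cell line scored for blocking the D1 response.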 Particulars: Cells stably expressing D1 dopamine receptor, inhibition mode; series mostly up to 46.1 µM. The method, boiled down:
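Hits were examined in an HTRF assay using cells stably expressing the D1 dopamine receptor, scoring inhibition of the D1-mediated response. The preceding primary screen tracked calcium flux after an EC80 dopamine addition in force-coupled, inducible Hek293 Trex D2 cells.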
As for `CC[C@@]1(O)C(=O)OCc2c1cc1n(c2=O)Cc2cc3ccccc3nc2-1`, the Potency result is “inactive”.

Take `NC(CP(=O)(O)O)C(=O)O` (configuration not stated): the Potency result is “inactive”.

With `Cn1cnc(CCN)c1`, the Potency entry was “inactive”.

`NC(N)=NOCCC(N)C(=O)O` (configuration not stated): the Potency entry was “inactive”.

As to `CC(Cc1ccc(O)cc1)NCC(O)c1cc(O)cc(O)c1` (configuration not stated), the Potency entry is “inactive”.

As to `Cc1c(C(=O)c2cccc3ccccc23)c2cccc3c2n1[C@H](CN1CCOCC1)CO3`, the Potency entry was “inactive”.

As to `CC[C@@H](C(N)=O)N1CCCC1=O`, the Potency result was “inactive”.

In the case of `NCc1cc(=O)[nH]o1`, the Potency entry is “inactive”.

As for `c1ccc2sc(C3(N4CCCCC4)CCCCC3)cc2c1`, the Potency entry was “inactive”.

`CNCCc1ccc(O)c(O)c1`: the Potency was 0.13 µM (active).

As to `NC(=NCCC[C@H](N)C(=O)O)N[N+](=O)[O-]`, the Potency entry is “inactive”.

Consider `O=C(Cc1ccc(Cl)c(Cl)c1)N1CCCCC1CN1CCCC1` (configuration not stated), for which the Potency result is “inactive”.

`C[C@@H]1O[C@H](C[N+](C)(C)C)C[C@H]1O`: the Potency result is “inactive”.

Regarding `NCCc1c[nH]c2ccc(O)cc12`, the Potency entry was “inactive”.

With `Clc1cnc(Oc2ccc(Oc3ncc(Cl)cc3Cl)cc2)c(Cl)c1`, the Potency result was “inactive”.

In the case of `CC(C)Oc1cccnc1N(C)C1CCN(Cc2ccccc2)CC1`, the Potency result was “inactive”.

As for `O=C(O)[C@@H]1CCN1`, the Potency result was “inactive”.

Regarding `CC1=NN=C(c2ccc(N)cc2)c2cc3c(cc2C1)OCO3`, the Potency entry was “inactive”.

Take `S=C(NC1CCCCC1)N1CCC(c2cnc[nH]2)CC1`: the Potency result was “inactive”.

As to `C/C=C(/C)C(=O)O[C@H]1C(C)=C2[C@H]([C@@H]1OC(=O)CCCCCCC)[C@@](C)(OC(C)=O)C[C@H](OC(=O)CCC)[C@@]1(O)[C@H]2OC(=O)[C@@]1(C)O`, the Potency result was “inactive”.

Consider `C[N+]1(C)C2CCC1CC(OC(=O)C(CO)c1ccccc1)C2` (configuration not stated), for which the Potency entry was “inactive”.

`NC1CCc2cc(O)c(O)cc2C1` (configuration not stated): the Potency is 0.0164 µM (active).

For the compound `C[C@]12N[C@H](Cc3ccccc31)c1ccccc12`, the Potency result was “inactive”.

For the compound `CNCCc1c[nH]c2ccc(O)cc12`, the Potency entry is “inactive”.

Consider `Oc1ccc2c3c1O[C@H]1c4[nH]c5c(c4C[C@@]4(O)[C@@H](C2)N(CC2CC2)CC[C@]314)C[C@@]1(O)[C@H]2Cc3ccc(O)c4c3[C@@]1(CCN2CC1CC1)[C@H]5O4`, for which the Potency entry is “inactive”.

Take `O=C(O)CC[N+](=O)[O-]`: the Potency entry was “inactive”.

In the case of `CC(=O)NCCc1c[nH]c2ccccc12`, the Potency entry is “inactive”.

With `O=C(N[C@H]1CN2CCC1CC2)c1ccc(Cl)cc1`, the Potency entry was “inactive”.

As for `O=C1CCCN1CC#CCN1CCCC1`, the Potency result was “inactive”.

With `CN[C@@H]1C[C@@H](c2ccc(Cl)c(Cl)c2)c2ccccc21`, the Potency entry is “inactive”.

Turning to `COc1ccc2c(c[n+](C)c3c4cc5c(cc4ccc23)OCO5)c1OC`, the Potency entry is “inactive”.

A short description of another assay: Cytotoxicity counterscreen for NFkB agonists and antagonists (AID 624476).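 Note: cells exposed to compound for 48 hours.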 Note: potency is the fitted concentration of half-maximal effect. To be noted: NFkB reporter cell line viability counterscreen; series mostly up to 46.1 µM. Background: A counterscreen serves to expose hits that act by an unwanted route or on another target.
For the compound `Cc1ccccc1-n1c(Cn2cnc3c(N)ncnc32)nc2cccc(C)c2c1=O`, the Potency is 13.2 µM (active).

Turning to `CC(=O)Nc1ccc(OC[C@](C)(O)C(=O)Nc2ccc([N+](=O)[O-])c(C(F)(F)F)c2)cc1`, the Potency result was “inactive”.

For `CC1CC(C)C(=O)C(C(O)CC2CC(=O)NC(=O)C2)C1` (configuration not stated), the Potency result was “inactive”.

Consider `COc1ccc2c(c[n+](C)c3c4cc5c(cc4ccc23)OCO5)c1OC`, for which the Potency was 23.5 µM (active).

A short description of the next assay: qHTS Assay for Identification of Small Molecule Agonists for NFkB Signaling Pathway. (AID 624478).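 Note: compounds tested together with TNF alpha at its EC50 of 10 pM.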 Particulars: NFkB pathway reporter cell assay, agonist mode, cells co-stimulated with 10 pM TNF alpha; series mostly up to 46.1 µM. On the procedure:
The TNF alpha/NFkB signaling pathway was assayed in NFkB-bla cells (Invitrogen), a ME-180 cervical carcinoma line containing a stably integrated beta-lactamase reporter gene controlled by a NFkB response element. This reporter is induced by TNF alpha at 10 pM EC50 and inhibited by the proteosome inhibitor MG-132 at approximately 100 nM IC50. The assay was screened at the EC50 of TNF alpha activation to identify activators of TNF alpha/NFkB signaling
Cells were trypsinized, washed in assay medium (AM, OPTI MEM with 0.5% fetal bovine serum, 0.1 mM nonessential amino acids, 1 mM sodium pyruvate, 10mM HEPES pH 7.3, 100U/ml penicillin, and 100 ug/ml streptomycin) and plated at 1000 cells/5 uL/well into black clear-bottom 1536 well plates. After an overnight incubation at 37 C and 5% CO2, 23 nL of compound were delivered by a pin tool, 1 uL of TNF alpha (10 pM final concentration in AM) was added and plates were incubated at 37 C for 5 hrs. One uL of LiveBLAzerTM detector mix (Invitrogen) was added, the plates incubated at room temperature for 2 hrs, and fluorescence intensity at 460 and 530 nm emission was measured at 405 nm excitation by an Envision (Perkin Elmer).
For orientation: In qHTS, concentration-response curves come from the screen itself.
With `Cc1ccccc1-n1c(Cn2cnc3c(N)ncnc32)nc2cccc(C)c2c1=O`, the outcome was inactive.

With `CC(=O)Nc1ccc(OC[C@](C)(O)C(=O)Nc2ccc([N+](=O)[O-])c(C(F)(F)F)c2)cc1`, the result was inactive.

For the compound `CC1CC(C)C(=O)C(C(O)CC2CC(=O)NC(=O)C2)C1` (configuration not stated), the compound was called inactive.

A further assay is described as follows: qHTS Assay for Identification of Small Molecule Antagonists for NFkB Signaling Pathway. (AID 624479; calls by dose curve; note: potency is the fitted concentration of half-maximal effect). To be noted: NFkB pathway reporter cell assay, antagonist mode; series mostly up to 38.3 µM.
Regarding `Cc1ccccc1-n1c(Cn2cnc3c(N)ncnc32)nc2cccc(C)c2c1=O`, the Potency entry is “inactive”.

In the case of `CC(=O)Nc1ccc(OC[C@](C)(O)C(=O)Nc2ccc([N+](=O)[O-])c(C(F)(F)F)c2)cc1`, the Potency entry was “inactive”.

For the compound `CC1CC(C)C(=O)C(C(O)CC2CC(=O)NC(=O)C2)C1` (configuration not stated), the Potency is 1.09 µM (active).

A short description of a further assay: Cell Proliferation Assay against the HBL1 Cell Line (AID 651646).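 Note: cells exposed to compound for 48 h before reading.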 To be noted: HBL1 DLBCL cells; at 46.1 µM (top of the series) unless noted. The method, boiled down: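 500 log-phase HBL1 cells per well in phenol red-free RPMI with 5% FBS were treated with compounds for 48 h at 37 °C, 5% CO2. Viability was read by CellTiter-Glo luminescence, normalized to DMSO (100%) and 9.2 uM bortezomib final (0%).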
`Cc1ccccc1-n1c(Cn2cnc3c(N)ncnc32)nc2cccc(C)c2c1=O`: the viability, percent of control is 62.6%.

Turning to `CC(=O)Nc1ccc(OC[C@](C)(O)C(=O)Nc2ccc([N+](=O)[O-])c(C(F)(F)F)c2)cc1`, the viability, percent of control was found to be 96.7%.

Take `CC1CC(C)C(=O)C(C(O)CC2CC(=O)NC(=O)C2)C1` (configuration not stated): the viability, percent of control came out at 43.6% [at 92.2 µM].

For the compound `COc1ccc2c(c[n+](C)c3c4cc5c(cc4ccc23)OCO5)c1OC`, the viability, percent of control stood at 4.88%.

The nature of another assay: Cell Proliferation Assay against the TMD8 Cell Line (Caspase readout at 8 hrs) (AID 651713). Note: potency is the fitted concentration of half-maximal effect. To be noted: TMD8 lymphoma cells, caspase activation luminescence; series mostly up to 46.1 µM. The method, boiled down:
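TMD8 cells (500/well) in phenol red-free RPMI with 5% FBS were treated with compounds for 8 h at 37C, 5% CO2. Caspase-Glo 3/7 luminescence was read after 15 min at room temperature and normalised to DMSO (0%) and 9.2 uM bortezomib (100%).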
With `CC(=O)Nc1ccc(OC[C@](C)(O)C(=O)Nc2ccc([N+](=O)[O-])c(C(F)(F)F)c2)cc1`, the Potency result is “inactive”.

As to `CC1CC(C)C(=O)C(C(O)CC2CC(=O)NC(=O)C2)C1` (configuration not stated), the Potency is 17.1 µM (active).

As to `COc1ccc2c(c[n+](C)c3c4cc5c(cc4ccc23)OCO5)c1OC`, the Potency is 2.96 µM (active).

(Values after PubChem BioAssay (NCATS).)
